PubChem BioAssay (NCI)
About 83,000 compounds went through this panel and 20% of them were active in at least one assay; those are over-represented in the sample as a whole.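 Each cell line was grown in a 96-well plate and treated with one concentration of compound for 48 hours. Values below 10 were considered active.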

Columns and labels:
Experiment in all cases: NCI-60 one-dose screen, 48 h (100 = growth as untreated, 0 = no growth, -100 = all killed)
HCT-15 colon = details: 10 µM unless noted
HT29 colon = details: 10 µM unless noted
SNB-75 CNS = details: 10 µM unless noted
SNB-19 CNS = details: 10 µM unless noted
U251 CNS = details: 10 µM unless noted
PC-3 prostate = details: 10 µM unless noted
SK-MEL-5 melanoma = details: 10 µM unless noted
UACC-62 melanoma = details: 10 µM unless noted
LOX IMVI melanoma = details: 10 µM
SK-MEL-28 melanoma = details: 10 µM unless noted

Measured: growth

O=C(NC(=S)N1CC=CCC1)c1ccccc1
inactive: HCT-15 colon 102% | HT29 colon 100% | SNB-75 CNS 111% | SNB-19 CNS 105% | U251 CNS 104% | PC-3 prostate 98.5% | SK-MEL-5 melanoma 104% | UACC-62 melanoma 107% | LOX IMVI melanoma 107% | SK-MEL-28 melanoma 115%

O=C(c1ccccc1O)N1CCCC1
inactive: HCT-15 colon 99.2% | HT29 colon 93% | SNB-75 CNS 88% | SNB-19 CNS 97.2% | U251 CNS 89.8% | PC-3 prostate 84.4% | SK-MEL-5 melanoma 105% | UACC-62 melanoma 100% | LOX IMVI melanoma 99.7% | SK-MEL-28 melanoma 98.5%

Nc1cc(N)ncn1
inactive: HCT-15 colon 102% | HT29 colon 104% | SNB-75 CNS 88.9% | SNB-19 CNS 96.1% | U251 CNS 104% | PC-3 prostate 97.7% | SK-MEL-5 melanoma 98.3% | UACC-62 melanoma 99.6% | LOX IMVI melanoma 98.4% | SK-MEL-28 melanoma 98.9%

N#CCCN1C(=O)CCC1C(=O)O (stereo not given)
inactive: HCT-15 colon 97.8% | HT29 colon 89.8% | SNB-75 CNS 103% | SNB-19 CNS 101% | U251 CNS 101% | PC-3 prostate 90.9% | SK-MEL-5 melanoma 110% | UACC-62 melanoma 105% | LOX IMVI melanoma 120% | SK-MEL-28 melanoma 124%

Cc1ccc(S(N)(=O)=O)cc1Cl
inactive: HCT-15 colon 104% | HT29 colon 104% | SNB-75 CNS 91.8% | SNB-19 CNS 107% | U251 CNS 103% | PC-3 prostate 99.3% | SK-MEL-5 melanoma 103% | UACC-62 melanoma 105% | LOX IMVI melanoma 114% | SK-MEL-28 melanoma 108%

CC1CC(C)S(=O)(=O)C1 (stereo not given)
inactive: HCT-15 colon 103% | HT29 colon 99.9% | SNB-75 CNS 94.6% | SNB-19 CNS 108% | U251 CNS 88.5% | PC-3 prostate 104% | SK-MEL-5 melanoma 101% | UACC-62 melanoma 92.9% | LOX IMVI melanoma 103% | SK-MEL-28 melanoma 111%

CCOP(=O)(OCC)/C(=C\N1C(=O)CC(=O)NC1=S)C(=O)OC
inactive: HCT-15 colon 102% | HT29 colon 111% | SNB-75 CNS 90.2% | SNB-19 CNS 98.6% | U251 CNS 94.7% | PC-3 prostate 97.8% | SK-MEL-5 melanoma 99% | UACC-62 melanoma 98.6% | LOX IMVI melanoma 98.6% | SK-MEL-28 melanoma 107%

N#C/C(=C\NC(=S)N=Nc1c(O)[nH]c2ccccc12)c1nc2ccccc2s1
inactive: HCT-15 colon 101% | HT29 colon 106% | SNB-75 CNS 85.1% | SNB-19 CNS 104% | U251 CNS 92.5% | PC-3 prostate 86.1% | SK-MEL-5 melanoma 94.9% | UACC-62 melanoma 94.3% | LOX IMVI melanoma 96.6% | SK-MEL-28 melanoma 112%

Cc1cc(NC(=O)c2ccccc2)c(Cl)cc1N
inactive: HCT-15 colon 100% | HT29 colon 102% | SNB-75 CNS 100% | SNB-19 CNS 93.9% | U251 CNS 102% | PC-3 prostate 108% | SK-MEL-5 melanoma 97.5% | UACC-62 melanoma 89.8% | LOX IMVI melanoma 97.6% | SK-MEL-28 melanoma 124%

Cc1ccc(S(=O)(=O)NC(=O)NCCSSCCNC(=O)NS(=O)(=O)c2ccc(C)cc2)cc1
inactive: HCT-15 colon 96.7% | HT29 colon 108% | SNB-75 CNS 85.5% | SNB-19 CNS 99.4% | U251 CNS 98.6% | PC-3 prostate 96.6% | SK-MEL-5 melanoma 97.8% | UACC-62 melanoma 101% | LOX IMVI melanoma 98.2% | SK-MEL-28 melanoma 109%

CCOc1ccc(NC(=S)N2CCC(CCCC3CCN(C(=S)Nc4ccc(OCC)cc4)CC3)CC2)cc1
inactive: HCT-15 colon 84% | HT29 colon 87.7% | SNB-75 CNS 80.3% | SNB-19 CNS 96% | U251 CNS 95.1% | PC-3 prostate 99% | SK-MEL-5 melanoma 42.2% | UACC-62 melanoma 83.7% | LOX IMVI melanoma 95.5% | SK-MEL-28 melanoma 94.9%

COC(CCCl)c1ccc(Cl)cc1 (stereo not given)
inactive: HCT-15 colon 98.3% | HT29 colon 93.6% | SNB-75 CNS 84.4% | SNB-19 CNS 110% | U251 CNS 93.3% | PC-3 prostate 108% | SK-MEL-5 melanoma 101% | UACC-62 melanoma 107% | LOX IMVI melanoma 101% | SK-MEL-28 melanoma 106%

O=C(CC(CC(=O)c1ccccc1)c1ccccn1)c1ccccc1
inactive: HCT-15 colon 106% | HT29 colon 95.5% | SNB-75 CNS 92.6% | SNB-19 CNS 93.3% | U251 CNS 99.3% | PC-3 prostate 85.1% | SK-MEL-5 melanoma 95.4% | UACC-62 melanoma 87.2% | LOX IMVI melanoma 94.2% | SK-MEL-28 melanoma 110%

O=C1C=C[C@H](O)[C@@]2(CO)O[C@@H]12
inactive: HCT-15 colon 104% | HT29 colon 53.9% | SNB-75 CNS 81% | SNB-19 CNS 100% | U251 CNS 91.4% | PC-3 prostate 82.3% | SK-MEL-5 melanoma 100% | UACC-62 melanoma 65.8% | LOX IMVI melanoma 66.7% | SK-MEL-28 melanoma 42.1%

O=C(O)C1CSC(c2ccccc2)N1 (stereo not given)
inactive: HCT-15 colon 90.5% | HT29 colon 91.7% | SNB-75 CNS 96.7% | SNB-19 CNS 96.5% | U251 CNS 105% | PC-3 prostate 92.6% | SK-MEL-5 melanoma 101% | UACC-62 melanoma 93% | LOX IMVI melanoma 102% | SK-MEL-28 melanoma 99.6%

C=C1SC(=Nc2c(C)cccc2C)N(c2nc(Cl)nc(Cl)n2)C12CCCCC2
inactive: HCT-15 colon 109% | HT29 colon 108% | SNB-75 CNS 96.7% | SNB-19 CNS 108% | U251 CNS 102% | PC-3 prostate 99.3% | SK-MEL-5 melanoma 84.2% | UACC-62 melanoma 105% | LOX IMVI melanoma 104% | SK-MEL-28 melanoma 104%

COc1nc2ccccc2s1
inactive: HCT-15 colon 98% | HT29 colon 102% | SNB-75 CNS 81% | SNB-19 CNS 110% | U251 CNS 108% | PC-3 prostate 89.1% | SK-MEL-5 melanoma 97.5% | UACC-62 melanoma 103% | LOX IMVI melanoma 82.1% | SK-MEL-28 melanoma 100%

Nc1c(Br)cc(O)c2c1C(=O)c1ccccc1C2=O
inactive: HCT-15 colon 47.7% | HT29 colon 54% | SNB-75 CNS 110% | SNB-19 CNS 95.2% | U251 CNS 92% | PC-3 prostate 84.6% | SK-MEL-5 melanoma 96.7% | UACC-62 melanoma 87.4% | LOX IMVI melanoma 34.4% | SK-MEL-28 melanoma 112%

O=c1cc(Cl)nc2ccccn12
inactive: HCT-15 colon 109% | HT29 colon 111% | SNB-75 CNS 109% | SNB-19 CNS 103% | U251 CNS 107% | PC-3 prostate 96.7% | SK-MEL-5 melanoma 105% | UACC-62 melanoma 117% | LOX IMVI melanoma 103% | SK-MEL-28 melanoma 101%

CC(=O)OCC1OC(n2cnc3c(=S)nc(N)[nH]c32)C(OC(C)=O)C1OC(C)=O (stereo not given)
inactive: HCT-15 colon 79.3% | HT29 colon 74.6% | SNB-75 CNS 56% | SNB-19 CNS 99.9% | U251 CNS 93.1% | PC-3 prostate 104% | SK-MEL-5 melanoma 99.4% | UACC-62 melanoma 65.2% | LOX IMVI melanoma 19.7% | SK-MEL-28 melanoma 114%

O=CNCCc1ccccc1
inactive: HCT-15 colon 109% | HT29 colon 98.3% | SNB-75 CNS 82.9% | SNB-19 CNS 98.4% | U251 CNS 99.4% | PC-3 prostate 91.4% | SK-MEL-5 melanoma 107% | UACC-62 melanoma 96.8% | LOX IMVI melanoma 109% | SK-MEL-28 melanoma 113%

CC1CCC(C)(C)c2ccccc21 (stereo not given)
inactive: HCT-15 colon 101% | HT29 colon 103% | SNB-75 CNS 82.9% | SNB-19 CNS 103% | U251 CNS 99.2% | PC-3 prostate 93.5% | SK-MEL-5 melanoma 95.8% | UACC-62 melanoma 103% | LOX IMVI melanoma 98.6% | SK-MEL-28 melanoma 97.3%

Cc1cc(=O)n(Nc2ccccc2)c(O)c1C#N
inactive: HCT-15 colon 112% | HT29 colon 105% | SNB-75 CNS 97.4% | SNB-19 CNS 103% | U251 CNS 103% | PC-3 prostate 99.4% | SK-MEL-5 melanoma 104% | UACC-62 melanoma 103% | LOX IMVI melanoma 96.6% | SK-MEL-28 melanoma 111%

C=CCNC(=S)N/C=C(/C(=O)c1ccccc1)c1ccccc1
inactive: HCT-15 colon 108% | HT29 colon 120% | SNB-75 CNS 88.5% | SNB-19 CNS 106% | U251 CNS 96.7% | PC-3 prostate 99.9% | SK-MEL-5 melanoma 102% | UACC-62 melanoma 98.8% | LOX IMVI melanoma 98.1% | SK-MEL-28 melanoma 104%

CC(C)(CC(=O)O)CC(=O)O
inactive: HCT-15 colon 105% | HT29 colon 101% | SNB-75 CNS 90.2% | SNB-19 CNS 99.2% | U251 CNS 109% | PC-3 prostate 101% | SK-MEL-5 melanoma 97.7% | UACC-62 melanoma 98.7% | LOX IMVI melanoma 104% | SK-MEL-28 melanoma 99.2%

OCc1cccnc1
inactive: HCT-15 colon 92.4% | HT29 colon 107% | SNB-75 CNS 102% | SNB-19 CNS 96.8% | U251 CNS 91.8% | PC-3 prostate 94.7% | SK-MEL-5 melanoma 116% | UACC-62 melanoma 103% | LOX IMVI melanoma 104% | SK-MEL-28 melanoma 111%

COc1ccc(Nc2cc(Cl)ccc2C(=O)O)cn1
inactive: HCT-15 colon 106% | HT29 colon 106% | SNB-75 CNS 99.4% | SNB-19 CNS 96.5% | U251 CNS 105% | PC-3 prostate 99% | SK-MEL-5 melanoma 114% | UACC-62 melanoma 96.3% | LOX IMVI melanoma 98.1% | SK-MEL-28 melanoma 98.8%

C=CCOc1ccc(Cl)cc1Cl
inactive: HCT-15 colon 104% | HT29 colon 112% | SNB-75 CNS 90.3% | SNB-19 CNS 114% | U251 CNS 106% | PC-3 prostate 88.2% | SK-MEL-5 melanoma 108% | UACC-62 melanoma 92.7% | LOX IMVI melanoma 99.6% | SK-MEL-28 melanoma 115%

Cc1ccc(C)c(CCO)c1
inactive: HCT-15 colon 112% | HT29 colon 109% | SNB-75 CNS 95.7% | SNB-19 CNS 101% | U251 CNS 90.6% | PC-3 prostate 95.5% | SK-MEL-5 melanoma 90.7% | UACC-62 melanoma 103% | LOX IMVI melanoma 100% | SK-MEL-28 melanoma 105%

CC(C)N(CCCC#N)C(C)C
inactive: HCT-15 colon 96.7% | HT29 colon 86.6% | SNB-75 CNS 85.2% | SNB-19 CNS 90.7% | U251 CNS 92.4% | PC-3 prostate 86.7% | SK-MEL-5 melanoma 103% | UACC-62 melanoma 95.2% | LOX IMVI melanoma 97.7% | SK-MEL-28 melanoma 95.3%
